Source: PubChem BioAssay (EPA / NIEHS)
Results filed as inconclusive are left out. Activity calls are given as the source filed them. Rule for the calls, unless noted: active = hit-call score of the fitted dose curve at least 0.9, where 1 is the maximum; inconclusive = response in the unintended direction; inactive = score below 0.9.

Legend:
[1] = ATG_TAL_CIS: Attagene CIS-FACTORIAL HepG2 Assay for human TAL Basal Promoter (AID 2282966; active = hit-call score of the fitted dose curve at least 0.9, where 1 is the maximum; inactive = score below 0.9;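 note: background control endpoint measuring basal TAL promoter reporter mRNA not a specific factor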); details: HepG2 Attagene cis-factorial TAL promoter reporter; actives raise or lower the signal
In short: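 Background-control endpoint: basal TAL promoter reporter transcripts in transiently transfected HepG2, measured 24 h after dosing. Read-out by RT-PCR with fluorescent primer extension and capillary electrophoresis; gain or loss of signal fitted relative to DMSO.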

[2] = ATG_TGFb_CIS: Attagene CIS-FACTORIAL HepG2 Assay for human Transforming Growth Factor (TGF) (AID 2282967; active = hit-call score of the fitted dose curve at least 0.9, where 1 is the maximum; inactive = score below 0.9); details: HepG2 Attagene CIS TGFb reporter, mRNA transcription; actives raise or lower the signal
In short: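 Cells were dosed for 24 hours, after which total RNA was reverse-transcribed and reporter sequences amplified, labeled and sized by capillary electrophoresis. Activity was fitted in both directions against DMSO.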

[3] = ATG_VDRE_CIS: Attagene CIS-FACTORIAL HepG2 Assay for human Vitamin D Receptor Element (VDRE) (AID 2282968; active = hit-call score of the fitted dose curve at least 0.9, where 1 is the maximum; inactive = score below 0.9); details: HepG2 VDRE cis-reporter transcription, actives raise or lower the signal
In short: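 Readout is VDRE-driven reporter mRNA reflecting endogenous factor activity in human HepG2 cells, sampled 24 h post-dose. Quantification used labelled RT-PCR products separated by capillary electrophoresis; bidirectional analysis relative to DMSO.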

[4] = target: X-box-binding protein 1 (Homo sapiens) (UniProt P17861); assay: ATG_Xbp1_CIS: Attagene CIS-FACTORIAL HepG2 Assay for human X-box Binding Protein 1 (XBP1) (AID 2282972; active = hit-call score of the fitted dose curve at least 0.9, where 1 is the maximum; inactive = score below 0.9); details: HepG2 XBP1 cis-element reporter, Attagene multiplex; actives raise or lower the signal
Chain of X-box-binding protein 1 (Homo sapiens) (P17861 whole entry, looked up): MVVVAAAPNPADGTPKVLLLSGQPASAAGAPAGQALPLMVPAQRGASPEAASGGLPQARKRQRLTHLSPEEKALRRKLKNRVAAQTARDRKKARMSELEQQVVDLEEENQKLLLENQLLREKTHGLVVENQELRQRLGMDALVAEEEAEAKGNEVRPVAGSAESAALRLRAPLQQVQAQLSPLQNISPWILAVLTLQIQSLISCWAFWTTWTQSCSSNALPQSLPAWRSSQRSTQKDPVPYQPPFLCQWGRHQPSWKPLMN
In short: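 Changes in reporter transcript abundance, read by RT-PCR and capillary electrophoresis, reflect endogenous transcription factor activity. Transfected HepG2 cells received compound for 24 hours; DMSO defined baseline for bidirectional analysis.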

[5] = ATG_M_19_TRANS: Attagene TRANS-FACTORIAL HepG2 Assay for M19 Transcription Factor (Internal Marker) (AID 2282974); details: HepG2 Attagene TRANS-FACTORIAL M19 internal marker reporter
In short: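 After transfection of HepG2 with GAL4-UAS-driven reporter constructs, cells are dosed for 24 h. Total RNA is reverse-transcribed, reporter sequences PCR-amplified and labelled, then HpaI-digested and sized by capillary electrophoresis.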

[6] = ATG_GAL4_TRANS: Attagene TRANS-FACTORIAL HepG2 Assay for GAL4 (Internal Marker) (AID 2282976); details: HepG2 Attagene TRANS GAL4 internal marker reporter
In short: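 In transfected human HepG2 liver cells dosed 24 h, GAL4 reporter mRNA serves as a baseline marker. Detection by RT-PCR with fluorescent capillary electrophoresis, activity fitted upward relative to DMSO.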

[7] = target: Estrogen-related receptor gamma (Homo sapiens) (UniProt P62508); assay: ATG_ERRg_TRANS: Attagene TRANS-FACTORIAL HepG2 Assay for human Estrogen-Related Receptor gamma (ERRg) (AID 2282977); details: HepG2 Attagene TRANS reporter, ERRg transactivation;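 note: hits increase reporter signal over DMSO so potencies reflect activators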
Chain of Estrogen-related receptor gamma (Homo sapiens) (P62508 whole entry, looked up, the tested form may be a part): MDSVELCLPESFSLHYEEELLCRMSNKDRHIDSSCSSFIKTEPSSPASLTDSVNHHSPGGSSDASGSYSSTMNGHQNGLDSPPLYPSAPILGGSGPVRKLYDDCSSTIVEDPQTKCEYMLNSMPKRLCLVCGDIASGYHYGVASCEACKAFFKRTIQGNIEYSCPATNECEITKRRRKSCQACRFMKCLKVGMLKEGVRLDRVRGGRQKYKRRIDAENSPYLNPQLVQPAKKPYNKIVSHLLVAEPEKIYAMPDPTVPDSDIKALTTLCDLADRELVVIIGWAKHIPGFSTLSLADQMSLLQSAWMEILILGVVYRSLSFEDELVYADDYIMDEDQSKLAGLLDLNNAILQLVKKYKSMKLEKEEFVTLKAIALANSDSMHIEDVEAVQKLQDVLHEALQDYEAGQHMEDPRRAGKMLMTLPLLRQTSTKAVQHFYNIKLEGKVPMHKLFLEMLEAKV
In short: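 Induction of reporter transcripts through a chimeric NR-Gal4 protein is quantified in transfected human HepG2 liver cells after 24 h chemical exposure, using RT-PCR with capillary electrophoresis detection and DMSO as baseline.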

[8] = target: Glucocorticoid receptor (Homo sapiens) (UniProt P04150); assay: ATG_GR_TRANS: Attagene TRANS-FACTORIAL HepG2 Assay for human Glucocorticoid Receptor (GR) (AID 2282978); details: HepG2 Attagene TRANS GR reporter, mRNA transcription;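 note: activators score as hits since higher reporter transcript over DMSO is fitted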
Chain of Glucocorticoid receptor (Homo sapiens) (P04150 whole entry, looked up): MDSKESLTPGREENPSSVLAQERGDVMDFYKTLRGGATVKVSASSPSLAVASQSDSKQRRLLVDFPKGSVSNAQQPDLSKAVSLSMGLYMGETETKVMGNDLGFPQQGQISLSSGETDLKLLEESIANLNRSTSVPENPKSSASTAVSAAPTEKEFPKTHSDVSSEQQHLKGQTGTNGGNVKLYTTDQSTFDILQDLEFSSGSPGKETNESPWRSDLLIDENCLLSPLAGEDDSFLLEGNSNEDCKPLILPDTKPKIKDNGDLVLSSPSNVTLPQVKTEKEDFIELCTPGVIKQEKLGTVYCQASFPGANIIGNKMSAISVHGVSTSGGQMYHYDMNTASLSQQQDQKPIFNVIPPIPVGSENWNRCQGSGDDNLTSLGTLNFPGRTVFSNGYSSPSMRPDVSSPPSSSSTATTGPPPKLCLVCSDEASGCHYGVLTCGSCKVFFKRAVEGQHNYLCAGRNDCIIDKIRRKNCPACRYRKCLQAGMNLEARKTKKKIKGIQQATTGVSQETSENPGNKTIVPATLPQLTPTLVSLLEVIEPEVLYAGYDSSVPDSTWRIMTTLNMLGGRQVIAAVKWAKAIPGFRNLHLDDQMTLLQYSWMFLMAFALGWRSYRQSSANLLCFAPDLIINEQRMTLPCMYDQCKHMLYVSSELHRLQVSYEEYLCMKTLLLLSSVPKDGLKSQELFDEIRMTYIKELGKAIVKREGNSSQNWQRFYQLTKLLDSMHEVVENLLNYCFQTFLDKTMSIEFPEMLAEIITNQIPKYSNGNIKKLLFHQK
In short: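 Multiplexed TRANS reporter system, HepG2; 24 h exposure; RNA → oligo(dT) RT → reporter-specific PCR → 6-FAM primer extension → HpaI cut → CE fluorescence. Gain-of-signal vs DMSO.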

[9] = target: Oxysterols receptor LXR-beta (Homo sapiens) (UniProt P55055); assay: ATG_LXRb_TRANS: Attagene TRANS-FACTORIAL HepG2 Assay for human Liver X Receptor beta (LXRb) (AID 2282981); details: HepG2 Attagene TRANS GAL4-LXRb reporter, mRNA
Chain of Oxysterols receptor LXR-beta (Homo sapiens) (P55055 whole entry, looked up, the tested form may be a part): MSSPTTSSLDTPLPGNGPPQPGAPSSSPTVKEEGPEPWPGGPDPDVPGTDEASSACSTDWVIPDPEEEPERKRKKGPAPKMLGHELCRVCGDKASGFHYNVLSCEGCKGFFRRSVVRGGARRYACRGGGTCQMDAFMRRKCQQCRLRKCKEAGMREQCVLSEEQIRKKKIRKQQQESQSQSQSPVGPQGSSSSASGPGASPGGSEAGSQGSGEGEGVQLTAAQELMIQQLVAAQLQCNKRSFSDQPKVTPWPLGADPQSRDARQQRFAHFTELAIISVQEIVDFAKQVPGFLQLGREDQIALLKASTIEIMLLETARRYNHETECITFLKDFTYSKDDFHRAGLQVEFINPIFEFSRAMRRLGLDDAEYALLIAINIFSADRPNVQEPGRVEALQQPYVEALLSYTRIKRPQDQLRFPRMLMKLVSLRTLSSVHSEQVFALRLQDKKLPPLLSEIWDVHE
In short: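 After 24 h chemical treatment of transfected HepG2 cells carrying exogenous NR-Gal4 chimeras, reporter mRNA was quantified by fluorescent RT-PCR and capillary electrophoresis; activity taken as increase over DMSO controls.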

[10] = ATG_M_32_TRANS: Attagene TRANS-FACTORIAL HepG2 Assay for M32 Transcription Factor (Internal Marker) (AID 2282984); details: HepG2 Attagene TRANS M32 internal marker reporter
In short: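 Internal background reporter in transfected HepG2: after 24 h chemical exposure, RNA reverse-transcribed, reporter cDNA amplified, fluorescently labelled and HpaI-cut, then sized by capillary electrophoresis. Gain of signal fitted against DMSO control.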

[11] = target: Transcriptional activator Myb (Homo sapiens) (UniProt P10242); assay: ATG_Myb_CIS: Attagene CIS-FACTORIAL HepG2 Assay for human Myeloblastosis (Myb) Proto-Oncogene Transcription Factor (AID 2282986; active = hit-call score of the fitted dose curve at least 0.9, where 1 is the maximum; inactive = score below 0.9); details: HepG2 Attagene CIS-FACTORIAL Myb reporter transcription; actives raise or lower the signal
Chain of Transcriptional activator Myb (Homo sapiens) (P10242 whole entry, looked up): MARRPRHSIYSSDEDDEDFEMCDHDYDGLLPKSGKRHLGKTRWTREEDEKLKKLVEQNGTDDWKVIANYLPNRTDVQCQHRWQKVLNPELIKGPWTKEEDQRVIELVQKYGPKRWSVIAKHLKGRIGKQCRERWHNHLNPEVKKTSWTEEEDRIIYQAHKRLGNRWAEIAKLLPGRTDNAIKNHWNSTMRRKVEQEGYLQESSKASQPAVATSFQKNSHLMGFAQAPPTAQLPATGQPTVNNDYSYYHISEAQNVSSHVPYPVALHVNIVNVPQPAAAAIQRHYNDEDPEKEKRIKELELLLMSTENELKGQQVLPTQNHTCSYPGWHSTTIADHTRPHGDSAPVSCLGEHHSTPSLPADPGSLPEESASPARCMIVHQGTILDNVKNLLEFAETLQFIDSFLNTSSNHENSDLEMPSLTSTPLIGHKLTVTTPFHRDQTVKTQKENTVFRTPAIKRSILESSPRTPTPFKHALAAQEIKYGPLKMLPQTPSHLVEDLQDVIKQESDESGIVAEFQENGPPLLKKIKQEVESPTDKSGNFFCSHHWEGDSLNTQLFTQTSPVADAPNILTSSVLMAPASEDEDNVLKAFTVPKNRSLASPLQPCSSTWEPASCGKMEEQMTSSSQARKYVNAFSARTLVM
In short: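 Endogenous transcription factor activity at a Myb-responsive cis element is reported in human liver HepG2 cells after 24 h chemical treatment. Reporter mRNA is detected by RT-PCR and capillary electrophoresis fluorescence, with DMSO as baseline.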

[12] = target: Nuclear respiratory factor 1 (Homo sapiens) (UniProt Q16656); assay: ATG_NRF1_CIS: Attagene CIS-FACTORIAL HepG2 Assay for human Nuclear Respiratory Factor 1 (NRF1) Orphan Gene (AID 2282987; active = hit-call score of the fitted dose curve at least 0.9, where 1 is the maximum; inactive = score below 0.9); details: HepG2 NRF1 cis-element reporter, Attagene multiplex; actives raise or lower the signal
In short: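 Human hepatoma HepG2 cells carrying transfected promoter-regulated reporter units were incubated with test chemicals for 24 h. Reporter transcripts were measured by RT-PCR plus capillary electrophoresis, and endpoints derived by bidirectional fitting with DMSO as baseline.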

[13] = target: Steroid hormone receptor ERR1 (Homo sapiens) (UniProt P11474); assay: ATG_ERRa_TRANS: Attagene TRANS-FACTORIAL HepG2 Assay for human Estrogen-Related Receptor alpha (ERRa) (AID 2282971); details: HepG2 Attagene TRANS reporter, ERRa transactivation
Chain of Steroid hormone receptor ERR1 (Homo sapiens) (P11474 whole entry, looked up, the tested form may be a part): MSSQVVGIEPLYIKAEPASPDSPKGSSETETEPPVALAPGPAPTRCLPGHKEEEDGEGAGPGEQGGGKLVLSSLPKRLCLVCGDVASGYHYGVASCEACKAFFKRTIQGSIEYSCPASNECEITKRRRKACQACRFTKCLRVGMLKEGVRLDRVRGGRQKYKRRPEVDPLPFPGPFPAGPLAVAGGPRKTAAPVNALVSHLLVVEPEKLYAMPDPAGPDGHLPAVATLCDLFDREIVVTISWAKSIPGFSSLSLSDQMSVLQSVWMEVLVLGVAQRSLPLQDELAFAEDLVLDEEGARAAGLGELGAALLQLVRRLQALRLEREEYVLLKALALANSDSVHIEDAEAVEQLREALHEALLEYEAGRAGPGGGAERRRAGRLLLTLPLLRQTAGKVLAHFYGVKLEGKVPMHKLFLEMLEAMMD
In short: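 Reporter transcripts from ERRa-Gal4 chimera activity measured in transiently transfected human HepG2 cells 24 hours after dosing, using RT-PCR with 6-FAM primer extension, HpaI digestion and capillary electrophoresis; DMSO is baseline.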

[14] = target: Bile acid receptor (Homo sapiens) (UniProt Q96RI1); assay: ATG_FXR_TRANS: Attagene TRANS-FACTORIAL HepG2 Assay for Farnesoid X Receptor (FXR) (AID 2282979); details: HepG2 Attagene TRANS FXR-GAL4 reporter transcription;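 note: hits raise reporter mRNA above DMSO so AC50 marks FXR activation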
In short: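 Reporter transcripts from transfected HepG2 cells were measured 24 h after dosing, using RT-PCR with capillary electrophoresis of 6-FAM-labelled fragments. The read-out reflects activity of exogenous FXR-Gal4 chimera on GAL4-UAS units, with induction relative to DMSO.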

[15] = target: Oxysterols receptor LXR-alpha (Homo sapiens) (UniProt Q13133); assay: ATG_LXRa_TRANS: Attagene TRANS-FACTORIAL HepG2 Assay for human Liver X Receptor alpha (LXRa) (AID 2282980); details: HepG2 Attagene TRANS reporter, LXRa transactivation
Chain of Oxysterols receptor LXR-alpha (Homo sapiens) (Q13133 whole entry, looked up, the tested form may be a part): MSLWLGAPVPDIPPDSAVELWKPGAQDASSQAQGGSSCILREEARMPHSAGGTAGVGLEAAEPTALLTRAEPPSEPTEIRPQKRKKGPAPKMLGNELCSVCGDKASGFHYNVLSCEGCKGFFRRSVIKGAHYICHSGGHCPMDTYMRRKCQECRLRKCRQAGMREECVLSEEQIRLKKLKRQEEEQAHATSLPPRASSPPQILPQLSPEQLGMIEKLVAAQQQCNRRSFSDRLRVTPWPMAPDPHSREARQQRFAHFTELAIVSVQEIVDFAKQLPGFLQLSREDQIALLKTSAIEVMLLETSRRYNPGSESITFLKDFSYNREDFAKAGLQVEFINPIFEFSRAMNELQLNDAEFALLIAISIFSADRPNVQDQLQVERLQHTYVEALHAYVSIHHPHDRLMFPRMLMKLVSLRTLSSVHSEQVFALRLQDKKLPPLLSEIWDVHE
In short: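 Chemical-induced reporter mRNA measured by RT-PCR with fluorescent labelling and capillary electrophoresis after 24 h dosing of transiently transfected HepG2 cells expressing exogenous NR-Gal4 chimeras; increases scored against DMSO baseline.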

[16] = target: Hepatocyte nuclear factor 4-alpha (Homo sapiens) (UniProt P41235); assay: ATG_HNF4a_TRANS: Attagene TRANS-FACTORIAL HepG2 Assay for human Hepatocyte Nuclear Factor 4 alpha (HNF4a) (AID 2282982); details: HepG2 HNF4a transactivation reporter, mRNA readout
Chain of Hepatocyte nuclear factor 4-alpha (Homo sapiens) (P41235 whole entry, looked up, the tested form may be a part): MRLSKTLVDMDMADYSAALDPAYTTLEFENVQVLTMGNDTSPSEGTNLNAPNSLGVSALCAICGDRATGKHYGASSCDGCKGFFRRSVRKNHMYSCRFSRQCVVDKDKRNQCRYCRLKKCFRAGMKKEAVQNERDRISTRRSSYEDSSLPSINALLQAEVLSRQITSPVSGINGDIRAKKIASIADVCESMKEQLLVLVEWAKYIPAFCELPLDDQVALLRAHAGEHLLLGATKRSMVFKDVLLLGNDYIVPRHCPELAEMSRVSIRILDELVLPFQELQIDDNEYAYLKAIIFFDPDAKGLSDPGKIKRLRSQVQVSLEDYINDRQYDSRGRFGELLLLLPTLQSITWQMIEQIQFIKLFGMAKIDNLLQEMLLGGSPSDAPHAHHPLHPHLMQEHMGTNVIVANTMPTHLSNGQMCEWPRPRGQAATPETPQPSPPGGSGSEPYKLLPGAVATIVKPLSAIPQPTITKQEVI
In short: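 Activity of an exogenous HNF4a–Gal4 fusion scored as induced GAL4-UAS reporter transcripts after 24 h chemical exposure of transfected human HepG2 cells. Read-out via RT-PCR with 6-FAM labelling and capillary electrophoresis; rise over DMSO baseline.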

[17] = ATG_M_06_TRANS: Attagene TRANS-FACTORIAL HepG2 Assay for M06 Transcription Factor (Internal Marker) (AID 2282983); details: HepG2 Attagene TRANS M06 internal marker reporter;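 note: reporter transcript level by RT-PCR then capillary electrophoresis fluorescence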
In short: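 Background-control reporter readout: after 24 h chemical exposure of transiently transfected HepG2 (GAL4-UAS reporter units), mRNA quantified by RT-PCR with fluorescent labeling and capillary electrophoresis. Gain-of-signal fitting against DMSO baseline.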

[18] = target: Nuclear receptor subfamily 4 group A member 2 (Homo sapiens) (UniProt P43354); assay: ATG_NURR1_TRANS: Attagene TRANS-FACTORIAL HepG2 Assay for human Nuclear Receptor Related Protein 1 (NURR1) (AID 2282985); details: HepG2 Attagene TRANS reporter, mRNA readout
Chain of Nuclear receptor subfamily 4 group A member 2 (Homo sapiens) (P43354 whole entry, looked up, the tested form may be a part): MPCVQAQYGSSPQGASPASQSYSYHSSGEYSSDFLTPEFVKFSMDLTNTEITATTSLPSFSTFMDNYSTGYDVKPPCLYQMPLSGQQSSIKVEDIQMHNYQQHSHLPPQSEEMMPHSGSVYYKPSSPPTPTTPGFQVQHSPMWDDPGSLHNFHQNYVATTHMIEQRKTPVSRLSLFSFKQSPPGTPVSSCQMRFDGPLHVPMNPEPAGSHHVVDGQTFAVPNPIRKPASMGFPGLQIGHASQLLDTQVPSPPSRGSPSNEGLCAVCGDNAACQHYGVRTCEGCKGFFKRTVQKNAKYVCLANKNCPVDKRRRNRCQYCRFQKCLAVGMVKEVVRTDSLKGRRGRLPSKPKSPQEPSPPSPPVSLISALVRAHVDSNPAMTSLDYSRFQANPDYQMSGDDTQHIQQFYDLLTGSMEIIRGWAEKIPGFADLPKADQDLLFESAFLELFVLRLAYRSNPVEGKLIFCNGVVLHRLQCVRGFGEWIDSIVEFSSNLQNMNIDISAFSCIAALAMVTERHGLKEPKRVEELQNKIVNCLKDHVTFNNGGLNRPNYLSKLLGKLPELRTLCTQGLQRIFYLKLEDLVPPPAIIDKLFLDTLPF
In short: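 Reporter transcript induction, measured by RT-PCR with fluorescent labelling, HpaI digestion and capillary electrophoresis, after 24 hr dosing of human HepG2 cells transiently expressing an exogenous NR-Gal4 fusion with GAL4-UAS-driven reporters; DMSO as baseline.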

[19] = target: Estrogen receptor (Homo sapiens) (UniProt P03372); assay: ATG_ERa_TRANS: Attagene TRANS-FACTORIAL HepG2 Assay for human Estrogen Receptor alpha (ERa) (AID 2282970); details: HepG2 Attagene TRANS ERa GAL4 reporter, mRNA
In short: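 Reporter transcripts were measured 24 h after dosing by RT-PCR with fluorescent primer extension and capillary electrophoresis. The system is transiently transfected HepG2 expressing exogenous NR-Gal4 chimeras driving GAL4-UAS reporters; DMSO is the baseline.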

Measured: AC50

COC(C)(C)CCO
not listed: [13] | [14] | [15] | [16] | [17] | [18] | [19]
inactive: all other assays above

CCCCCCCCCCCC(=O)OC[C@@H](O)[C@H]1OC[C@H](O)[C@H]1O
not listed: [7] | [18] | [19]
inactive: all other assays above

CN(C)CCOc1ccc(/C(=C(/CCCl)c2ccccc2)c2ccccc2)cc1
not listed: [7] | [13] | [16] | [17] | [19]
inactive: all other assays above

COc1ccc(CCO)cc1
not listed: [7] | [12] | [13] | [14] | [16] | [17] | [18] | [19]
inactive: all other assays above

CN(C)c1ccncc1
inactive: [1] | [2] | [3] | [13] | [4] | [5] | [15] | [16] | [11] | [12]

CC(C)(N=C=O)c1cccc(C(C)(C)N=C=O)c1
not listed: [5] | [9] | [14] | [16] | [19]
inactive: all other assays above

O=c1[nH]c(=O)c2cn[nH]c2[nH]1
not listed: [14] | [15] | [17] | [18] | [19]
inactive: all other assays above

CCCCCCCCCCCC(=O)OCC(O)CO (stereo not drawn)
active: [18] 132 µM
not listed: [5] | [7] | [8] | [13] | [14] | [15] | [16]
inactive: all other assays above

CCOC(=O)c1ccc(N)cc1
not listed: [7] | [9] | [13] | [17] | [19]
inactive: all other assays above

CN(c1nccc(=O)[nH]1)C1CCN(c2nc3ccccc3n2Cc2ccc(F)cc2)CC1
active: [3] 9.35 µM
not listed: [5] | [7] | [8] | [13] | [14] | [16]
inactive: all other assays above

CCCCCCOC(=O)C(C)C
inactive: [1] | [2] | [3] | [13] | [4] | [9] | [16] | [17] | [11] | [12]

Cc1ccc(C)o1
not listed: [8] | [9] | [10] | [13] | [16] | [17] | [19]
inactive: all other assays above

OCCCCC(O)CO (stereo not drawn)
not listed: [7] | [9] | [10] | [14] | [15] | [16] | [18] | [19]
inactive: all other assays above

CCCCCCCCC=CCCCCCCCC1=NCCN1CCO
active: [2] 0.666 µM
not listed: [6] | [8] | [10] | [15] | [18] | [19]
inactive: all other assays above

CCCCOC(=O)CCCCCCCC(=O)OCCCC
not listed: [5] | [7] | [8] | [16] | [19]
inactive: all other assays above

CCOC(=O)CC(C)O (stereo not drawn)
not listed: [7] | [9] | [13] | [17] | [18] | [19]
inactive: all other assays above

CCCCCCCCCCCCCC(=O)OCC(O)CO (stereo not drawn)
not listed: [5] | [7] | [12] | [15] | [18] | [19]
inactive: all other assays above

CN1CCOCC1
not listed: [7] | [9] | [14] | [16] | [17] | [18] | [19]
inactive: all other assays above
